Consider 16 molecules from paper PMC12136788.

Sequences and labels used below:
T1: UNK ZnF1-3 (human, UniProt Q9C0B0 31-174)
T1 sequence: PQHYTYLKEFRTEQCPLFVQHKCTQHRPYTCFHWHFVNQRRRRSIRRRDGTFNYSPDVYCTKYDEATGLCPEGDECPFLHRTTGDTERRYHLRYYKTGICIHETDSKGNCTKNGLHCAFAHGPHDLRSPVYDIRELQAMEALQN

B1: chr8:21961785:21961786:+_ENSG00000158863_ENST00000289921|hu_hu|FALSE|FALSE (ssRNA)
RNA: GGGAGUUCUACAGUCCGACGAUCGCACUGAGGAGAGGGGAGGGUCUGUGACUCCCAAACCCUCGAAUAUUUUAUGAAUCUAAGAGUCCAGACGCAGUUCAUCCACGGAGAUCUGCGCCCCGUCCACACCAACACCCACGUUUGCAACAGAGGAUUGAGCAUCA
B2: chr2:216981417:216981418:+_ENSG00000079246_ENST00000392132|hu_hu|hu_hu_hu_mus_True|8_48 (ssRNA)
RNA: GGGAGUUCUACAGUCCGACGAUCCUGAUACUGGUCCUUGCCAGCAAGGGCAUUAUCAGUGCCAUCUGUGCCAUAGAGGACUAACGCAAUCUCAUCCUUGCUCUCCGAAAAUACCUGUCGUUGGACAAACAUGGUUAUCACUUUCAACAGAGGAUUGAGCAUCA
B3: chr7:65705844:65705845:+_ENSG00000169902_ENST00000304842|hu_mus|hu_hu_hu_mus_False|18_108 (ssRNA)
RNA: GGGAGUUCUACAGUCCGACGAUCAAAAGGAUCUUUAUUACAUAAAUAAGGUGCCGGCUCCCCAUGUUUAACAAUGACCUCCAGAAGGAAGGCUUGCAUGGCAGAAUCUAGCACUUCAUCAGUAACACCCGCCUCAUCCAAGCGCAACAGAGGAUUGAGCAUCA
B4: chr18:43795804:43795805:+_ENSG00000152242_ENST00000321319|hu_hu|FALSE|FALSE (ssRNA)
RNA: GGGAGUUCUACAGUCCGACGAUCCUCCUCCAUCUUCAUUUCAGAAUUUCAAGUUAAAUCAUGGAGUAGAGUCUAGGAAAUGAUAUCAAAGAUGCAACAGGAAAGCAACCUGCGCUCCGCGGCGACUCCGUGCCUUCUCGCUCGCAACAGAGGAUUGAGCAUCA
B5: chr11:100882373:100882374:+_ENSMUSG00000019302_ENSMUST00000044721|mus_mus|mus_mus_mus_hu_True|38_108 (ssRNA)
RNA: GGGAGUUCUACAGUCCGACGAUCUUCCUGGUUAGUGUUGAUUUCCUUCAGUUCAUUUUCAAUCUUCUCAAAAUUGGCCUCUAAGUCAAUCAUGUCCCGAGGGAAGGGAACCUCUGGGUUUUCACCGGUGUCCAUAAUCGGAAUCAACAGAGGAUUGAGCAUCA
B6: chr9:122046315:122046316:+_ENSMUSG00000038145_ENSMUST00000120173|mus_hu|FALSE|FALSE (ssRNA)
RNA: GGGAGUUCUACAGUCCGACGAUCUAGUUUGGUCUGGGUGUCAAUAACUUCAUAAAGGCGGACGAUGUUAGGAUGCUGCACUAGUUUCAUGCAUCUCACUUCCUGGAAAAGAUGACCAGUAGCUAGAGUGUCCAGUUUUGUCUUCAACAGAGGAUUGAGCAUCA
B7: chr1:46159212:46159213:+_ENSG00000159596_ENST00000372025|hu_mus|hu_hu_hu_mus_True|1_28 (ssRNA)
RNA: GGGAGUUCUACAGUCCGACGAUCUCUGAUCCCUCCCAAGAAAGCUAGGAAACCGGCUCCAUAAGCCAUCUGAGUGAAAGCUAGGACGGGGAUAUAAGACUUUGUUAUCAGCAUGACAAGUGGGGGAGCAGUAAAGGGGAUUAGCAACAGAGGAUUGAGCAUCA
B8: chr1:46159212:46159213:+_ENSG00000159596_ENST00000372025|hu_mus|hu_hu_hu_mus_True|28_108 (ssRNA)
RNA: B7 RNA with U33A, G143A
B9: chr2:49628383:49628384:+_ENSMUSG00000026764_ENSMUST00000028102|mus_mus|FALSE|FALSE (ssRNA)
RNA: GGGAGUUCUACAGUCCGACGAUCUUGGUACUGACGGGGUUUGCAGACUUGCCCUGCAAAGGACCCCUCCAUCAGACUCCAAUAGCAGCCAACAGUGGCAACAACAUGAAACAAAGUGAACACAGGUAAACACAAAAUCAUCUUCAACAGAGGAUUGAGCAUCA
B10: chr12:51141157:51141158:+_ENSG00000066084_ENST00000301180|hu_mus|FALSE|FALSE (ssRNA)
RNA: GGGAGUUCUACAGUCCGACGAUCUCAAAGAAAAGCAACAGAAAAUAAAAAAAAAAAAAGAAGUAGUCAUUACCAGAAGGAGGAAAAGACUAGAAGCCUGGGCAAGGCAUGAAGGUGUCUGCUGCAAUUUCAGUACUCGGGACACAACAGAGGAUUGAGCAUCA
B11: chr18:33597908:33597909:-_ENSMUSG00000042834_ENSMUST00000171533|mus_hu|FALSE|FALSE (ssRNA)
RNA: GGGAGUUCUACAGUCCGACGAUCCAUCAAAAGAGUACAUGGAUAAAAUAUAGAGAUAUACAGACAAUUGAUGAACAUAAACUACUAGGUUUGUUACAUCUAAAUGAAAAAAAAGGUGGGGGGGGGACUCUCAGCCUCUGCAAGCAACAGAGGAUUGAGCAUCA
B12: chr19:16212804:16212805:+_ENSG00000167460_ENST00000300933|hu_mus|hu_hu_hu_mus_False|88_108 (ssRNA)
RNA: GGGAGUUCUACAGUCCGACGAUCAACAAAUAUGCAAUGAAGGAAAGCAUCAAGGAUGAACAGCAUUAAAGCUCAGUCAGAAGGCACAUGGGCAACAAUGAUCACCCCAGCAUUCUCGCUUGGAAUGCUUAAAGACAAUCUGUUCAACAGAGGAUUGAGCAUCA
B13: chr18:33597908:33597909:-_ENSMUSG00000042834_ENSMUST00000171533|mus_hu|motif|central (ssRNA)
RNA: B11 RNA with U82G, A83G, U85G, A86G
B14: chr1:46159212:46159213:+_ENSG00000159596_ENST00000372025|hu_mus|hu_hu_hu_mus_True|28_58 (ssRNA)
RNA: B7 RNA with G83A, G84U, C86U, G143A
B15: chr1:46159212:46159213:+_ENSG00000159596_ENST00000372025|hu_mus|hu_hu_hu_mus_True|28_48 (ssRNA)
RNA: B7 RNA with G90A, G143A
B16: 104520116_104520236_3471_3pUTR_ENSMUSG00000027175_ENSMUST00000111118|mouse|control|control (ssRNA)
RNA: GGGAGUUCUACAGUCCGACGAUCAAGUUAAAAUUCCAGCCUAUGUGAAAAGAGAUACAAUUUAACACAGGUGACAGGACGCUCUGCUGUUAGUUUCCCUACAUCAAAGACUAUUCCAGUACAAUGAACAGGAGGGUUUGGAAGCAACAGAGGAUUGAGCAUCA

Numbering of substitutions follows the chain as printed. Whole data set: some 24,000 sequences, median “enrichment r” near 0.99, cut for the highest 2% near 3.7. What follows is part of a selection rich in the highest values, with near analogues and random picks from the rest.

The experiment addresses T1, UNK ZnF1-3. Nature of the experiment: nsRBNS (natural sequence RNA bind-n-seq); RBNS binding buffer (assumed for nsRBNS): 25 mM Tris pH 7.5, 150 mM KCl, 3 mM MgCl2, 0.01% Triton X-100, 500 ug/ml BSA, 20 U/ml SUPERase-In, 4 C; UNK is unkempt and MSI1 is Musashi-1; names of the RNAs are library labels; protein concentration not given here; high values mean tight binding.
On to B1, for which the binding signal was found to be 1.03 enrichment R.

For B2, the binding signal was found to be 0.64 enrichment R.

As to B3, the binding signal amounted to 0.624 enrichment R.

As to B4, the binding signal is 0.921 enrichment R.

B5 yielded a binding signal of 0.664 enrichment R.

B6: the binding signal came out at 0.873 enrichment R.

In turn, B7 displayed a binding signal of 3.95 enrichment R.

In turn, B8 gave a binding signal of 1.36 enrichment R.

With B9, the binding signal turned out to be 0.994 enrichment R.

In turn, B10 came in with a binding signal of 4.07 enrichment R.

Consider B11, for which the binding signal turned out to be 13.4 enrichment R.

Molecule B12 returned a binding signal of 1.33 enrichment R.

The molecule B13 came in with a binding signal of 6.29 enrichment R.

For the molecule B14, the binding signal came to 1.32 enrichment R.

Molecule B15 came in with a binding signal of 1.5 enrichment R.

Take B16: the binding signal stood at 1.5 enrichment R.
